According to PubChem BioAssay AID1259421 (Broad Institute, 2018):
Where “and” joins values, the source holds several entries; their conditions need not be identical. Identical values can stand only once. About 610 (9.5%) of roughly 6,400 compounds were called active. This is one part of a sample in which actives are shown more often than they occur. Rule as the data show it: active = activity change below about -70%; inconclusive = no clear call, values can overlap the other calls; inactive = above that. Where a structure was tested more than once in an assay, its records may differ in their call.

Experiment: Toxoplasma gondii ME49Luc growth in HeLa cells, luciferase, no IFN-y, primary screen (AID 1259421)
Details: T. gondii ME49Luc in HeLa, 72 h, stronger effect = lower value, concentration not given here

Which activity change, negative = inhibition does the source give for `CC(C)CC1C(=O)N2CCCC2C2(O)OC(NC(=O)C3C=C4c5cccc6[nH]c(Br)c(c56)CC4N(C)C3)(C(C)C)C(=O)N12` (stereo unspecified) here?
Its activity change, negative = inhibition is 18.4% (inactive).

For `S=c1nc[nH]c2nc[nH]c12`, which activity change, negative = inhibition is on record?
The activity change, negative = inhibition was -59.8% (inactive).

With `CCN(CCO)CCCOc1ccc2c(Nc3cc(CC(=O)Nc4cccc(F)c4)[nH]n3)ncnc2c1` as the compound, how does the activity change, negative = inhibition read?
Its activity change, negative = inhibition is 18.9% (inactive).

With `O=C(NN1C(=O)[C@@H]2[C@@H]3C=C[C@@H]([C@H]4C[C@@H]34)[C@@H]2C1=O)c1ccc(C(F)(F)F)cc1` as the compound, how does the activity change, negative = inhibition read?
The activity change, negative = inhibition was 3.93% (inactive).

For `CCCCCCCCCCCCC/C=C/[C@@H](O)[C@H](COC1OC(CO)C(OC2OC(CO)C(OC3OC(CO)C(O)C(OC4OC(CO)C(O)C(O)C4O)C3NC(C)=O)C(OC3(C(=O)O)CC(O)C(NC(C)=O)C(C(O)C(O)CO)O3)C2O)C(O)C1O)NC(=O)CCCCCCCCCCCCCCCCC` (stereo partly specified), which activity change, negative = inhibition is on record?
The activity change, negative = inhibition was 8.33% (inactive).

For `CC(=O)Nc1ccccc1`, which activity change, negative = inhibition is on record?
Its activity change, negative = inhibition is 7.35% (inactive) and 14.6% (inactive).

For `CC[C@H](NC(C)C)[C@H](O)c1ccc(O)c2[nH]c(=O)ccc12`, which activity change, negative = inhibition is on record?
The activity change, negative = inhibition was 3.71% (inactive).

Which activity change, negative = inhibition does the source give for `CCC(=O)NS(=O)(=O)c1ccc(-c2c(-c3ccccc3)noc2C)cc1` here?
Its activity change, negative = inhibition is 23.5% (inactive).

With `CC1(C)[C@@H](O[C@H]2O[C@H](C(=O)O)[C@@H](O)[C@H](O)[C@@H]2O[C@@H]2O[C@H](C(=O)O)[C@@H](O)[C@H](O)[C@H]2O)CC[C@@]2(C)[C@H]3C(=O)C=C4[C@@H]5C[C@@](C)(C(=O)O)CC[C@]5(C)CC[C@@]4(C)[C@]3(C)CC[C@@H]12` as the compound, how does the activity change, negative = inhibition read?
The activity change, negative = inhibition was 5.63% (inactive).

With `COc1cc(NC(=O)c2ccccn2)ccc1Cl` as the compound, how does the activity change, negative = inhibition read?
The activity change, negative = inhibition was 132% (inactive).

With `CC(N)=NCCCC[C@H](N)C(=O)O` as the compound, how does the activity change, negative = inhibition read?
Its activity change, negative = inhibition is 11.5% (inactive).

Which activity change, negative = inhibition does the source give for `COc1ccc2c3c1OC1CC(O)C=CC31CCN(C)C2` (stereo unspecified) here?
The activity change, negative = inhibition was 4.76% (inactive).

With `CN1CCN(c2cccc(Nc3nc4c(-c5ccc(S(C)(=O)=O)cc5)cccn4n3)c2)CC1` as the compound, how does the activity change, negative = inhibition read?
Its activity change, negative = inhibition is -0.0052% (inactive).

With `C#C[C@]1(OC(C)=O)CCC2C3CCC4=C/C(=N/O)CCC4C3CC[C@@]21CC` (stereo partly specified) as the compound, how does the activity change, negative = inhibition read?
Its activity change, negative = inhibition is -84.7% (active).

With `COC(=O)C(Cc1ccc(OCCn2c(=O)sc3cc(C(=O)c4ccccc4)ccc32)cc1)C(=O)OC` as the compound, how does the activity change, negative = inhibition read?
Its activity change, negative = inhibition is 18.5% (inactive).

Which activity change, negative = inhibition does the source give for `O=c1c2ccccc2oc2ccccc12` here?
Its activity change, negative = inhibition is 16.7% (inactive).

Which activity change, negative = inhibition does the source give for `COC(=O)C1CC2=CC(=O)CCC2(C)C23OC2CC2(C)C(CCC24CCC(=O)O4)C13` (stereo unspecified) here?
Its activity change, negative = inhibition is 3.98% (inactive).

With `Cc1cnc(CNC(=O)c2c(=O)c3ccc(N4CCCN(C)CC4)nc3n3c2sc2ccccc23)cn1` as the compound, how does the activity change, negative = inhibition read?
The activity change, negative = inhibition was -82.2% (active).

For `CCCCCCC(=O)OC1CC(C)(C)NC(C)(C)C1`, which activity change, negative = inhibition is on record?
The activity change, negative = inhibition was 10.7% (inactive) and -2.86% (inactive).

Which activity change, negative = inhibition does the source give for `CNC(=O)[C@H](Cc1ccccc1)NC(=O)[C@H](CC(C)C)[C@H](CSc1cccs1)C(=O)NO` here?
Its activity change, negative = inhibition is -1.31% (inactive) and 10.6% (inactive).

With `CC1(C)CC23C(=O)CCC(O)C2(C)CCC13` (stereo unspecified) as the compound, how does the activity change, negative = inhibition read?
The activity change, negative = inhibition was 11.7% (inactive).

Which activity change, negative = inhibition does the source give for `Cc1ccc(S(N)(=O)=O)cc1` here?
The activity change, negative = inhibition was 13.5% (inactive).

With `C[C@H]1CC2C([C@@H](O)C[C@@]3(C)C2CC[C@]3(O)C(=O)CO)[C@@]2(C)C=CC(=O)C=C12` (stereo partly specified) as the compound, how does the activity change, negative = inhibition read?
Its activity change, negative = inhibition is 5.02% (inactive).

Which activity change, negative = inhibition does the source give for `c1ccc(-c2nc3ccccc3[nH]2)cc1` here?
The activity change, negative = inhibition was 279% (inactive).

Which activity change, negative = inhibition does the source give for `CN1C2CC[C@@H]1CC(OC(=O)[C@H](CO)c1ccccc1)C2` (stereo partly specified) here?
Its activity change, negative = inhibition is 5% (inactive).

With `C[C@H]1CNCCCN1S(=O)(=O)c1cccc2cncc(F)c12` as the compound, how does the activity change, negative = inhibition read?
The activity change, negative = inhibition was -2.52% (inactive).

With `CCNC(=O)CCC/C=C/C[C@@H]1[C@H](C=C[C@H](O)CCc2ccccc2)[C@@H](O)C[C@@H]1O` as the compound, how does the activity change, negative = inhibition read?
The activity change, negative = inhibition was -1.53% (inactive).

With `CCN(CC)CCOc1ccc(/C(=C(\Cl)c2ccccc2)c2ccccc2)cc1` as the compound, how does the activity change, negative = inhibition read?
Its activity change, negative = inhibition is -69.8% (inactive) and -52.9% (inactive).

Which activity change, negative = inhibition does the source give for `CN(Cc1cnc2nc(N)nc(N)c2n1)c1ccc(C(=O)NC(CCC(=O)O)C(=O)O)cc1` (stereo unspecified) here?
The activity change, negative = inhibition was -57.2% (inactive) and 1.6% (inactive).

Which activity change, negative = inhibition does the source give for `COc1ccc2c(O[C@H]3CC4C(=O)N(C)CCCC/C=C\[C@@H]5C[C@@]5(C(=O)NS(=O)(=O)C5CC5)NC(=O)[C@@H]4C3)cc(-c3nc(C(C)C)cs3)nc2c1C` (stereo partly specified) here?
The activity change, negative = inhibition was -71.4% (active).

With `CS(=O)(=O)c1ccc(-c2cc(Br)sc2-c2ccc(F)cc2)cc1` as the compound, how does the activity change, negative = inhibition read?
Its activity change, negative = inhibition is 22.9% (inactive) and 24.6% (inactive).

For `CC(=O)O[C@]1(C(C)=O)CC[C@H]2[C@@H]3C=CC4=CC(=O)CC[C@]4(C)[C@H]3CC[C@@]21C`, which activity change, negative = inhibition is on record?
Its activity change, negative = inhibition is 8.87% (inactive).

For `Cc1ccccc1-c1cc(N2CCN(C)CC2)ncc1N(C)C(=O)C(C)(C)c1cc(C(F)(F)F)cc(C(F)(F)F)c1`, which activity change, negative = inhibition is on record?
Its activity change, negative = inhibition is -80.1% (active).

With `CC(C)(O)CC[C@@H](O)[C@](C)(O)C1CC[C@@]2(O)C3=CC(=O)C4C[C@@H](O)[C@@H](O)C[C@]4(C)C3CC[C@]12C` (stereo partly specified) as the compound, how does the activity change, negative = inhibition read?
Its activity change, negative = inhibition is 12.6% (inactive).

Which activity change, negative = inhibition does the source give for `CS(=O)(=O)CCNCc1nc(-c2ccc3ncnc(Nc4ccc(OCc5cccc(F)c5)c(Cl)c4)c3c2)cs1` here?
Its activity change, negative = inhibition is -30.2% (inactive) and 30.3% (inactive).

For `COc1ccc2cc(-c3nc(-c4ccc(S(C)=O)cc4)[nH]c3-c3ccncc3)ccc2c1` (stereo unspecified), which activity change, negative = inhibition is on record?
Its activity change, negative = inhibition is -51.3% (inactive).

For `CCc1nc(N)nc(N)c1-c1ccc(Cl)cc1`, which activity change, negative = inhibition is on record?
The activity change, negative = inhibition was -89.2% (active) and -80% (active).

Which activity change, negative = inhibition does the source give for `O=c1[nH]c(=O)n([C@H]2CC(O)[C@@H](CO)O2)cc1C(F)(F)F` (stereo partly specified) here?
Its activity change, negative = inhibition is 7.06% (inactive).

With `CC(=O)N(O)[C@@H]1c2cc(C#N)ccc2OC(C)(C)[C@H]1O` as the compound, how does the activity change, negative = inhibition read?
Its activity change, negative = inhibition is -86% (active) and 7.72% (inactive).

Which activity change, negative = inhibition does the source give for `O=C(Nc1ccccc1)c1ccccc1O` here?
The activity change, negative = inhibition was 110% (inactive) and 0.394% (inactive).

With `Cc1ccccc1N=C(N)Nc1ccccc1C` as the compound, how does the activity change, negative = inhibition read?
The activity change, negative = inhibition was 5.45% (inactive) and 4.9% (inactive).

For `Oc1cccc(-c2c3nc(c(-c4cccc(O)c4)c4ccc([nH]4)c(-c4cccc(O)c4)c4nc(c(-c5cccc(O)c5)c5ccc2[nH]5)C=C4)C=C3)c1`, which activity change, negative = inhibition is on record?
The activity change, negative = inhibition was 8.49% (inactive).

For `CC(=O)O[C@@H]1CC2C(C)(C)C(=O)CC[C@]2(C)C2CC[C@@]3(C)[C@H](c4ccoc4)OC(=O)C4OC43[C@@]21C` (stereo partly specified), which activity change, negative = inhibition is on record?
The activity change, negative = inhibition was 21.5% (inactive).

For `Nc1nonc1C(=Nc1ccc(F)c(Cl)c1)NO`, which activity change, negative = inhibition is on record?
Its activity change, negative = inhibition is 17% (inactive).

With `C#C[C@]1(O)CC[C@H]2[C@@H]3CCC4=CC(=O)CC[C@@H]4C3CC[C@@]21CC` (stereo partly specified) as the compound, how does the activity change, negative = inhibition read?
The activity change, negative = inhibition was -83.6% (active).

Which activity change, negative = inhibition does the source give for `CC(=O)O[C@H]1C(=O)[C@@]2(C)C([C@H](OC(=O)c3ccccc3)[C@]3(O)C[C@H](OC(=O)[C@H](O)[C@@H](NC(=O)c4ccccc4)c4ccccc4)C(C)=C1C3(C)C)[C@]1(OC(C)=O)CO[C@@H]1C[C@@H]2O` (stereo partly specified) here?
The activity change, negative = inhibition was -86.6% (active) and -77.4% (active).

Which activity change, negative = inhibition does the source give for `COc1cc2ncnc(Nc3ccc(Cl)cc3F)c2cc1OC` here?
The activity change, negative = inhibition was -68.4% (inactive) and -67% (inactive).

With `CCCC[C@H](NC(=O)[C@@H]1[C@@H]2[C@H](CN1C(=O)[C@@H](NC(=O)NC1(CS(=O)(=O)C(C)(C)C)CCCCC1)C(C)(C)C)C2(C)C)C(=O)C(=O)NC1CC1` as the compound, how does the activity change, negative = inhibition read?
Its activity change, negative = inhibition is 23.2% (inactive).

With `Fc1cccc(/C=N/N=C/c2cccc(F)c2)c1` as the compound, how does the activity change, negative = inhibition read?
The activity change, negative = inhibition was 8.5% (inactive) and 8.55% (inactive).

Which activity change, negative = inhibition does the source give for `CCOc1ccccc1O[C@H](c1ccccc1)[C@H]1CNCCO1` (racemic) here?
Its activity change, negative = inhibition is 8.34% (inactive).

For `Nc1nc(=S)c2ncn([C@@H]3O[C@H](CO)[C@@H](O)[C@H]3O)c2[nH]1`, which activity change, negative = inhibition is on record?
The activity change, negative = inhibition was -79.5% (active).

With `CC(C)(C)C1CCC(CC2C(=O)C(=O)c3ccccc3C2=O)CC1` (stereo unspecified) as the compound, how does the activity change, negative = inhibition read?
The activity change, negative = inhibition was -75.1% (active).

Which activity change, negative = inhibition does the source give for `Nc1ccc(-c2cccc3c(=O)cc(N4CCOCC4)oc23)cc1` here?
Its activity change, negative = inhibition is 3.1% (inactive) and -4.84% (inactive).

For `C[C@]12CC[C@H]3[C@@H](CCC4=CC(=O)CC[C@@]43C)[C@@H]1CC[C@@H]2C(=O)CO`, which activity change, negative = inhibition is on record?
Its activity change, negative = inhibition is -83.1% (active).

For `N[C@@]1(C(=O)O)CS(=O)(=O)[C@H]2[C@H](C(=O)O)[C@H]21`, which activity change, negative = inhibition is on record?
The activity change, negative = inhibition was 8.77% (inactive).

With `COc1ccc(NC(=O)c2cc(OCCCN(C)C)nn2Cc2ccccc2)cc1` as the compound, how does the activity change, negative = inhibition read?
The activity change, negative = inhibition was 3.25% (inactive) and 7.86% (inactive).

Which activity change, negative = inhibition does the source give for `C=CC(=O)Nc1ccc(Cl)cc1` here?
The activity change, negative = inhibition was 16.9% (inactive).

Which activity change, negative = inhibition does the source give for `COC(=O)N[C@H](C(=O)N1CC2(CC2)C[C@H]1c1ncc(-c2ccc3c(c2)C(F)(F)c2cc(-c4ccc5nc([C@@H]6[C@H]7CC[C@H](C7)N6C(=O)[C@@H](NC(=O)OC)C(C)C)[nH]c5c4)ccc2-3)[nH]1)C(C)C` here?
The activity change, negative = inhibition was -11.8% (inactive).

With `CNC(=O)c1cc(COc2nnc(Nc3ccc(Cl)cc3)c3ccoc23)ccn1` as the compound, how does the activity change, negative = inhibition read?
The activity change, negative = inhibition was -9.12% (inactive).

For `CCN(CC)C(=O)c1cccc(C)c1`, which activity change, negative = inhibition is on record?
The activity change, negative = inhibition was 17.6% (inactive) and -3.28% (inactive).

For `C=C1C(=O)CC2CC3OC3(C)CCC3OC3(C)C[C@H](OC(C)=O)C1C2(C)C` (stereo partly specified), which activity change, negative = inhibition is on record?
Its activity change, negative = inhibition is -76.2% (active).
